# Experimental data: PubChem BioAssay AID677 (Vanderbilt High Throughput Screening Facility, 2007)
# Screen size: about 1,700 compounds; about 720 (42%) were called active. So high a share suggests a set chosen from earlier hits. These entries were drawn from the full list. A number with no mark means an inactive call.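 Rule for the calls: active = calcium response below the same-plate mean of wells given acetylcholine alone at its 80%-effect dose, minus 3 SD; inactive = the rest.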
# Target: Muscarinic acetylcholine receptor M1 (Rattus norvegicus) (UniProt P08482)
# Sequence (P08482 whole entry, looked up): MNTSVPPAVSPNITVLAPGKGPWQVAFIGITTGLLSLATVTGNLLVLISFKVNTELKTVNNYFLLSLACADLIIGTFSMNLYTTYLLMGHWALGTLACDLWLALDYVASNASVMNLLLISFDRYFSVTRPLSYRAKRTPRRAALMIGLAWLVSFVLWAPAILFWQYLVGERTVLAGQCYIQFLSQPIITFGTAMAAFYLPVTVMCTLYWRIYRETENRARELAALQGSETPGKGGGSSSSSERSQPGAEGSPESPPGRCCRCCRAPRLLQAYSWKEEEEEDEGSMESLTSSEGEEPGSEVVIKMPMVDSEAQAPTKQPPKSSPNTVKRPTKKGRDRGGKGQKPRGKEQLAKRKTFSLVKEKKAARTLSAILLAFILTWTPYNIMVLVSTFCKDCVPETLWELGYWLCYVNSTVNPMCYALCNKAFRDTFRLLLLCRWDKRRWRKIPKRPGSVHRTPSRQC
# Assay: rat M1 muscarinic receptor antagonists, confirmation, CHO cells, Fluo-4 calcium, duplicate (AID 677);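 note: raw fluorescence intensity difference in arbitrary instrument units and not normalized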
# Conditions: ACh EC80 antagonism, at 10 µM, hits give low values
row,Compound,calcium response (max-min fluorescence)
1,CCN1CCN(c2c(Cl)cccc2NC(=O)c2ccc(Br)o2)CC1,179 (active)
2,CN1CCN(CC(=O)Nc2sc3c(c2C#N)CCC(C(C)(C)C)C3)CC1 (stereo unspecified),551
3,COCCn1c(SCC(=O)Nc2cc(Cl)ccc2OC)nc2c(c1=O)SC(C)C2 (stereo unspecified),596
4,Cc1cccc(N2CCN(Cc3c(C)n(C)n(-c4ccccc4)c3=O)CC2)c1C,413 (active)
5,O=C(CCN1C(=O)COc2ccccc21)NCCCN1CCN(c2ccc(F)cc2)CC1,484
6,O=C(Cc1cccs1)N1CCCC(c2nc(-c3ccc(S(=O)(=O)N4CCCC4)cc3)no2)C1 (stereo unspecified),457 (active)
7,CCOC(=O)Nc1ccc2c(c1)N(C(=O)CN1CCN3CCCC3C1)c1ccccc1CC2 (stereo unspecified),476 (active)
8,COc1ccc(-c2noc(CN(C)S(=O)(=O)c3ccc(C)cc3)n2)cc1,520
9,Cc1ccccc1C(OCC(O)CN1CCCCC1CCO)c1ccccc1 (stereo unspecified),337 (active)
10,O=C(C(NS(=O)(=O)c1cccc2nsnc12)c1ccccc1)N1CCN(c2ccccn2)CC1 (stereo unspecified),430 (active)
11,C=CCSc1nc2ccccc2[nH]1,649
12,Cc1ccsc1-c1nc(CSCC(=O)NCCN2CCCC2)c(C)o1,379 (active)
13,CCn1c(=N)n(CC(=O)c2cccc(OC)c2)c2ccccc21,447 (active)
14,O=C(NCCCN1CCCCCC1)C1CC(=O)N(C2CCCC2)C1 (stereo unspecified),430 (active)
15,Cc1ccc(-c2noc(CCC(=O)Nc3ccccc3N3CCN(C)CC3)n2)cc1,535 (active)
16,Cc1nc2c(-c3ccc(F)cc3)c(C)nn2c(C)c1CCC(=O)N1CCN(c2ccccn2)CC1,512 (active)
17,Cc1c(C)c2cc3c4c(oc3c(C)c2oc1=O)CCCC4,548
18,COc1cccc2sc(Nc3nc(C)c(C(C)=O)s3)nc12,507
19,CCCCN(C)C(=O)c1ccc2c(c1)N(CC)C(=O)c1ccccc1S2(=O)=O,320 (active)
20,CCn1c(=O)cc(OCC(=O)NCCCN2CCN(c3cccc(Cl)c3)CC2)c2ccccc21,499 (active)
21,CN1CCN(c2ccc(NC(=O)COc3ccc(Cl)cc3Cl)cc2)CC1,339 (active)
22,COc1ccc(CCn2c(=N)c(C(=O)NCc3ccco3)cc3c(=O)n4cccc(C)c4nc32)cc1,489
23,C=CCn1c(=S)[nH]c2nc3c(cc2c1=O)COC(C)(C)C3,521
24,O=C(c1ccco1)N1CCN=C1SCc1cccc(Cl)c1,602
25,O=S(=O)(CCc1nc2ccccc2o1)c1ccc(Cl)cc1,608
26,CCOC(=O)c1c(NC(=O)CSc2nnc(CN3CCOCC3)n2C)sc2c1CCCC2,535
